{
  "source": "PubChem BioAssay AID1259412",
  "about": "(Laboratorio de Genomica e Expressao (LGE), UNICAMP, 2018)",
  "data": [
    {"assay": "alternative oxidase inhibition and growth effect – profiling panel (AID 1259412);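 further: growth monitored over 72 h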", "conditions": "AOX-dependent respiration, O2 uptake; measured here: growth, AOX-dependent treatment condition; at 500 µM; stronger effect = lower value", "units": {"growth (% of control)": "%"}, "values": [
      {"smiles": "O=C(Nc1cccc(OCc2ccccc2)c1)c1cccc(Cl)c1", "growth (% of control)": 95.6},
      {"smiles": "Cc1cccc(C(=O)Nc2cccc(Cl)c2)c1", "growth (% of control)": 14.9},
      {"smiles": "O=C(Nc1ccccc1)c1cccc(Cl)c1", "growth (% of control)": 92.3},
      {"smiles": "N#Cc1cccc(C(=O)Nc2cccc(Cl)c2)c1", "growth (% of control)": 54.1},
      {"smiles": "O=C(Nc1ccc(N2CCOCC2)cc1)c1cccc(I)c1", "growth (% of control)": 95.3},
      {"smiles": "O=C(Nc1cccc(F)c1)c1ccccc1", "growth (% of control)": 83},
      {"smiles": "N#Cc1cccc(C(=O)Nc2ccccc2C(N)=O)c1", "growth (% of control)": 99.3},
      {"smiles": "O=C(Nc1cccc(Cl)c1)c1cccc(Cl)c1", "growth (% of control)": 48.1},
      {"smiles": "NC(=O)c1ccccc1NC(=O)c1cccc(Cl)c1", "growth (% of control)": 65.4},
      {"smiles": "O=C(Nc1cccc(OCc2ccccc2)c1)c1ccccc1", "growth (% of control)": 99.7},
      {"smiles": "O=C(Nc1ccc(N2CCOCC2)cc1)c1cccc(Cl)c1", "growth (% of control)": 89.6},
      {"smiles": "O=C(Nc1cccc(NC(=O)c2ccccc2)c1)c1ccccc1", "growth (% of control)": 106},
      {"smiles": "O=C(Nc1cccc([N+](=O)[O-])c1)c1cccc(I)c1", "growth (% of control)": 68.4},
      {"smiles": "Nc1cccc(S(=O)(=O)c2cccc(NC(=O)c3cccc(Cl)c3)c2)c1", "growth (% of control)": 94.1},
      {"smiles": "O=C(Nc1ccc(N2CCOCC2)cc1)c1ccccc1", "growth (% of control)": 85.7},
      {"smiles": "NC(=O)c1ccccc1NC(=O)c1ccccc1", "growth (% of control)": 84.2},
      {"smiles": "Cc1cccc(C(=O)Nc2cccc(Br)c2)c1", "growth (% of control)": 26.6},
      {"smiles": "O=C(Nc1cccc([N+](=O)[O-])c1)c1cccc(Cl)c1", "growth (% of control)": 84.5},
      {"smiles": "O=C(Nc1ccccc1)c1cccc(Br)c1", "growth (% of control)": 75},
      {"smiles": "O=C(Nc1ccc(N2CCOCC2)cc1)c1cccc(Br)c1", "growth (% of control)": 76.7},
      {"smiles": "O=C(Nc1cccc(NC(=O)c2cccc(Cl)c2)c1)c1cccc(Cl)c1", "growth (% of control)": 90.7},
      {"smiles": "Cc1cccc(C(=O)Nc2cccc(NC(=O)c3cccc(C)c3)c2)c1", "growth (% of control)": 70.5},
      {"smiles": "NC(=O)c1ccccc1NC(=O)c1cccc(Br)c1", "growth (% of control)": 97.2},
      {"smiles": "Cc1cccc(C(=O)Nc2cccc(OCc3ccccc3)c2)c1", "growth (% of control)": 93.7},
      {"smiles": "O=C(Nc1ccccc1)c1ccccc1", "growth (% of control)": 69.8},
      {"smiles": "Nc1cccc(S(=O)(=O)c2cccc(NC(=O)c3cccc(Br)c3)c2)c1", "growth (% of control)": 86.5},
      {"smiles": "O=C(NCc1ccc2c(c1)OCO2)c1cccc(I)c1", "growth (% of control)": 99.2},
      {"smiles": "O=C(Nc1cccc(Br)c1)c1cccc(F)c1", "growth (% of control)": 22.3},
      {"smiles": "NC(=O)c1ccccc1NC(=O)c1cccc(I)c1", "growth (% of control)": 91.2},
      {"smiles": "N#Cc1cccc(C(=O)Nc2ccc(N3CCOCC3)cc2)c1", "growth (% of control)": 96.5},
      {"smiles": "O=C(NCc1ccc2c(c1)OCO2)c1cccc(Br)c1", "growth (% of control)": 88},
      {"smiles": "O=C(Nc1cccc([N+](=O)[O-])c1)c1cccc(Br)c1", "growth (% of control)": 74.5},
      {"smiles": "Nc1cccc(S(=O)(=O)c2cccc(NC(=O)c3cccc(F)c3)c2)c1", "growth (% of control)": 84},
      {"smiles": "COc1cccc(C(=O)Nc2cccc(S(=O)(=O)c3cccc(N)c3)c2)c1", "growth (% of control)": 132},
      {"smiles": "COc1cccc(C(=O)NCc2ccc3c(c2)OCO3)c1", "growth (% of control)": 46.4},
      {"smiles": "CCN(CC)CCNC(=O)c1ccccc1", "growth (% of control)": 92.5},
      {"smiles": "O=C(NCc1ccc2c(c1)OCO2)c1cccc(F)c1", "growth (% of control)": 39.8},
      {"smiles": "N#Cc1cccc(C(=O)Nc2cccc(OCc3ccccc3)c2)c1", "growth (% of control)": 108}
    ]}
  ]
}
